Results filed as inconclusive are left out. Calls of active or inactive are those of the source. Unless noted, calls follow the shape of the dose curve; as a rule, active = well fitted curve in the direction sought with a large enough effect in the repeat runs; inconclusive = weak or mixed curves; inactive = no such curve, though single readings can be large; an effect the other way counts as inactive or inconclusive.
Columns and labels:
[1] = A CellTox Green Cytotoxicity Assay to monitor cytotoxicity in HEK293 cells - 32 hour (AID 1224881); also: nearly all actives have a fitted effect of over 40% in size
Outline: (§1)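 Real-time, in one plate: 600 HEK293 cells/well with dead-cell DNA dye, pinned compound after 5 h, 37 C incubation over 40 h; viable cells give no appreciable fluorescence.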

[2] = A CellTox Green Cytotoxicity Assay to monitor cytotoxicity in HepG2 cells - 32 hour (AID 1224883); also: nearly all actives have a fitted effect of over 50% in size; also: potency is read from the fitted curve at half-maximal effect
Outline: (§2)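 Cytotoxicity was tracked as dead-cell DNA fluorescence in HepG2 cells treated with test compounds at 37 C; each time-point value comes from one kinetic series spanning 0, 8, 16, 24, 32 and 40 h.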

[3] = A CellTox Green Cytotoxicity Assay to monitor cytotoxicity in HEK293 cells - 8 hour (AID 1224884); also: nearly all actives have a fitted effect of over 35% in size
Outline: as §1

[4] = qHTS RealTime-Glo MT Cell Viability Assay in HepG2 cells - 16 hour (AID 1224885); also: nearly all actives have a fitted effect of over 50% in size
Outline: (§3)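 HepG2 cells were seeded at 600 cells/well together with NanoLuc luciferase and a cell-permeant prosubstrate, preincubated 5 h at 37 C/5% CO2, then pin-dosed with compounds in DMSO. Nonlytic luminescence from viable cells was read at each time point.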

[5] = qHTS RealTime-Glo MT Cell Viability Assay in HEK293 cells - 24 hour (AID 1224886); also: top concentration of the series differs between compounds; nearly all actives have a fitted effect of over 50% in size
Outline: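 HEK293 cells were seeded at 600 cells/well together with NanoLuc luciferase and cell-permeant prosubstrate, preincubated 5 h at 37 C/5% CO2, then given compound in DMSO by pintool. Luminescence from viable-cell prosubstrate reduction was read repeatedly over 40 h.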

[6] = qHTS RealTime-Glo MT Cell Viability Assay in HEK293 cells - 8 hour (AID 1224887); also: top concentration of the series differs between compounds; nearly all actives have a fitted effect of over 50% in size
Outline: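 Kinetic, non-lysing viability readout. Seed HEK293 (600/well) with reagent, incubate 5 h at 37 C/5% CO2, pin 23 nL compound in DMSO, incubate at 37 C, read luminescence at 0, 8, 16, 24, 32, 40 h.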

[7] = A CellTox Green Cytotoxicity Assay to monitor cytotoxicity in HEK293 cells - 16 hour (AID 1224888); also: nearly all actives have a fitted effect of over 35% in size
Outline: as §1

[8] = qHTS RealTime-Glo MT Cell Viability Assay in HepG2 cells - 0 hour (AID 1224889); also: nearly all actives have a fitted effect of over 50% in size
Outline: as §3

[9] = qHTS assay to identify small molecule antagonists of the estrogen receptor alpha (ER-alpha) signaling pathway using the BG1 cell line in the presence of 0.1 nM 17-beta-estradiol - cell viability counter screen (AID 1259241); also: nearly all actives have a fitted effect of over 40% in size; also: potency is read from the fitted curve at half-maximal effect
Outline: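 CellTiter-Fluor read (30 min, 37C) on ER-alpha/ERE-luc VM7Luc4E2 cells; 22 hr compound treatment; agonist 0.1 nM E2 final; same-well multiplex.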

[10] = qHTS assay to identify small molecule antagonists of the androgen receptor (AR) signaling pathway using the MDA cell line in the presence of 0.5 nM R1881 - cell viability counter screen (AID 1259242); also: nearly all actives have a fitted effect of over 45% in size; also: potency is read from the fitted curve at half-maximal effect
Outline: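 Cells seeded at 3,000/well and allowed 5 hr at 37C, 0% CO2 before compound transfer and R1881 (0.5 nM final) addition; 16 hr later, live-cell protease fluorescence indicated cytotoxicity.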

[11] = target: Estrogen receptor (Homo sapiens) (UniProt P03372); assay: qHTS assay to identify small molecule antagonists of the estrogen receptor alpha (ER-alpha) signaling pathway using the BG1 cell line in the presence of 0.1 nM 17-beta-estradiol (AID 1259244); also: nearly all actives have a fitted effect of over 50% in size
Outline: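 Luciferase signal from VM7Luc4E2 ERE-reporter cells, co-dosed with test compound and 0.1 nM final 17beta-estradiol for 22 h, read with ONE-Glo.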

[12] = qHTS assay to identify small molecule HDAC inhibitors (AID 1259364); also: potency is read from the fitted curve at half-maximal effect;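 also: wild-type HCT-116 cells with endogenous class I/II HDAC activity; nearly all actives have a fitted effect of over 45% in size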; as to activity change, negative = inhibition: top concentration of the series differs between compounds
Outline: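 HCT-116 wt cells, 1,500/well, overnight attach. Compounds (DMSO) 2 h, 37 °C. HDAC-Glo I/II, 30 min RT. Luminescence.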

[13] = qHTS assay to identify small molecule HDAC inhibitors - cell viability counter screen (AID 1259365)
Outline: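 To flag cytotoxic hits, 1,500 wild-type HCT-116 cells per well, plated the day before, receive test compounds for 2hr at 37 C before CellTiter-Glo reagent and a luminescence read.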

[14] = qHTS assay to identify small molecule agonists of the sonic hedgehog signaling (Shh) pathway - cell viability counter screen (AID 1259366); also: nearly all actives have a fitted effect of over 50% in size
Outline: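 Fluorescence from CellTiter-Fluor reports live cells in this counter screen. NIH/3T3-derived Gli1-Luc reporter cells receive test compounds for 24hr at 37C; reagent goes in at 23hr.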

[15] = qHTS assay to identify small molecule antagonists of the sonic hedgehog signaling (Shh) pathway - cell viability counter screen (AID 1259367); also: nearly all actives have a fitted effect of over 55% in size; also: potency is read from the fitted curve at half-maximal effect
Outline: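 Tox21 library chemicals were tested on a Gli1-Luc NIH/3T3 clone (2,000 cells/well) stimulated by conditioned medium; viability was quantified as fluorescence from CellTiter-Fluor reagent added at 23 hr.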

[16] = qHTS assay to identify small molecule agonists of the sonic hedgehog signaling (Shh) pathway (AID 1259368; calls by dose curve; also: nearly all actives have a fitted effect of over 15% in size; also: potency is read from the fitted curve at half-maximal effect;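 as to activity change: NIH/3T3-derived 3T3Gli1-Luc cells carrying a stable Gli1-driven firefly luciferase reporter; series mostly up to about 92 µM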)
Outline: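 Following a 24 hr incubation with DMSO-dissolved compounds at 37 C, 5% CO2, Gli1-Luc NIH/3T3-derived cells received luciferase reagent for 30 min at room temperature prior to luminescence measurement.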

[17] = A CellTox Green Cytotoxicity Assay to monitor cytotoxicity in HepG2 cells - 8 hour (AID 1224890); also: nearly all actives have a fitted effect of over 45% in size
Outline: as §2

[18] = qHTS assay to identify small molecule phospholipidosis (PLD) inducers (AID 1259344; active = well fitted curve in the direction sought with a large enough effect; an effect the other way counts as inactive or inconclusive)
Outline: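 Image-based: LipidTOX Red pit count/intensity per well and per cell; HepG2, 24 h compound at 37 C, PFA fixation, Hoechst counterstain.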

[19] = target: Androgen receptor (Homo sapiens) (UniProt P10275); assay: qHTS assay to identify small molecule antagonists of the androgen receptor (AR) signaling pathway using the MDA cell line in the presence of 0.5 nM R1881 (AID 1259243); also: nearly all actives have a fitted effect of over 50% in size
Outline: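 Luminescence from an AR/GR-responsive MMTV-luciferase construct in MDA-kb2 breast carcinoma cells, read 30 min after ONE-Glo, following 16 hr co-treatment with compounds and 0.5 nM R1881.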

[20] = A CellTox Green Cytotoxicity Assay to monitor cytotoxicity in HepG2 cells - 0 hour (AID 1224882); also: nearly all actives have a fitted effect of over 35% in size
Outline: as §2
% is scaled to controls: 0 for no effect and ±100 for the full control effect.

Estrogen receptor (Homo sapiens), sequence (P03372 whole entry, looked up): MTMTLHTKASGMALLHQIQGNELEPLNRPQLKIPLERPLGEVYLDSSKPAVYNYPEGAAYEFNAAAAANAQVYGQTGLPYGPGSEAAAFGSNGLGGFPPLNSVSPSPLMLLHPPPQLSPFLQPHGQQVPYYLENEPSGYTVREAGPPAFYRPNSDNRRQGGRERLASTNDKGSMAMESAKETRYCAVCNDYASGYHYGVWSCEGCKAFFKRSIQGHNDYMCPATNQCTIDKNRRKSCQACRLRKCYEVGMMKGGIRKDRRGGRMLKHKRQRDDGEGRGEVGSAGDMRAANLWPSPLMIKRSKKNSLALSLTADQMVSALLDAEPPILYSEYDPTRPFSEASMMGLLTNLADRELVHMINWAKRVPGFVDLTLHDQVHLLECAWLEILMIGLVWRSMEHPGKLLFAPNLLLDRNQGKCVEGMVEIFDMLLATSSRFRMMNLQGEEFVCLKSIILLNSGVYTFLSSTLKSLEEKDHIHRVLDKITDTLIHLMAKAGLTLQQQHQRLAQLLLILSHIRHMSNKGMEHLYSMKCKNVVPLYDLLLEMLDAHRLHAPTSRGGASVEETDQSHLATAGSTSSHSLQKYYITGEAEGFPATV
Androgen receptor (Homo sapiens), sequence (P10275 whole entry, looked up): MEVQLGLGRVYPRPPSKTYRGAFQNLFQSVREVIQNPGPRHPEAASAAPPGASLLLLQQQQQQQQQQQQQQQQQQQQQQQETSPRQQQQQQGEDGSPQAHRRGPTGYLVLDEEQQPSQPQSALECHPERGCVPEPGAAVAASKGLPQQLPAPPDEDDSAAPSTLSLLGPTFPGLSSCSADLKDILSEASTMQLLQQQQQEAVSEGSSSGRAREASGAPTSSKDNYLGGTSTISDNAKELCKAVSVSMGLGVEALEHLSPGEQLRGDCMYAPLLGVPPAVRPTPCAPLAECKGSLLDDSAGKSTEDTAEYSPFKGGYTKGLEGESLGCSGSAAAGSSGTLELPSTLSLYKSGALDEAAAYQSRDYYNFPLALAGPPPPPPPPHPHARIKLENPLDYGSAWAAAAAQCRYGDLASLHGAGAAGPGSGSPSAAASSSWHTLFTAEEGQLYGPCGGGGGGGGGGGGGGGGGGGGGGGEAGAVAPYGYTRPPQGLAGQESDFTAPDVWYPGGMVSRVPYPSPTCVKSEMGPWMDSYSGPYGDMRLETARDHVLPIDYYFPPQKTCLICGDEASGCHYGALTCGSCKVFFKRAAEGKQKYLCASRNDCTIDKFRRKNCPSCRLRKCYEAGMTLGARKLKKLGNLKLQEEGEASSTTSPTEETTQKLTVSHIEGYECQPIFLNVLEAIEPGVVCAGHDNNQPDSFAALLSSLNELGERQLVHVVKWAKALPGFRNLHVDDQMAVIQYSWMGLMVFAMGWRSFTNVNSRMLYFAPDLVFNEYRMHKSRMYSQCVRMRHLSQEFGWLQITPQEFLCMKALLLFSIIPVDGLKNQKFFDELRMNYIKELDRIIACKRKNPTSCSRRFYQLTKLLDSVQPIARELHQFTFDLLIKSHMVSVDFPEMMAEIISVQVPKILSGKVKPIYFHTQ

CC1=Nc2ccccc2C1(C)C
active: Potency [2] 43.7 µM
inactive: Potency [1] | Potency [3] | Potency [4] | Potency [5] | Potency [6] | Potency [7] | Potency [8] | Potency [9] | Potency [10] | Potency [11] | Potency [12] | Potency [13] | Potency [14] | Potency [15] | Potency [16]

Cc1ccc(N/N=c2\c(=O)cc/c(=N\Nc3ccc(S(=O)(=O)O)cc3)c2=O)c(C)c1
inactive: Potency [1] | Potency [2] | Potency [3] | Potency [4] | Potency [5] | Potency [6] | Potency [7] | Potency [17] | Potency [13] | Potency [16]
active: Potency [9] 27.3 µM | Potency [10] 48.6 µM | Potency [12] 19.3 µM | Potency [15] 27.3 µM

CCC(C)[O-].CCC(C)[O-].CCOC(=O)/C=C(/C)[O-].[Al+3]
inactive: Potency [1] | Potency [2] | Potency [3] | Potency [4] | Potency [5] | Potency [6] | Potency [7] | Potency [8] | Potency [17] | Potency [9] | Potency [10] | Potency [12] | Potency [13] | Potency [16]

O=C(O)Cc1ccc2c(c1)C(=O)c1ccccc1CO2
inactive: Potency [1] | Potency [2] | Potency [3] | Potency [4] | Potency [5] | Potency [6] | Potency [7] | Potency [8] | Potency [17] | Potency [9] | Potency [10] | Potency [11] | Potency [12] | Potency [13] | Potency [14] | Potency [16]

COc1cc2nc(N3CCN(C(=O)c4ccco4)CC3)nc(N)c2cc1OC
inactive: cytotoxicity increase [1] 43.4% [at 15.8 µM] | cytotoxicity increase [3] -2.23% [at 15.8 µM] | activity change, negative = cytotoxic [4] -15.2% [at 15.8 µM] | activity change, negative = cytotoxicity [5] -15.4% [at 15.8 µM] | activity change, negative = cytotoxicity [6] -21.9% [at 15.8 µM] | activity change [7] 1.13% [at 15.8 µM, stronger effect = higher value] | activity change, negative = cytotoxicity [8] 8.34% [at 15.8 µM] | activity change, negative = cytotoxicity [9] 2.36% [at 19 µM] | activity change, negative = inhibition [11] -15.5% [at 19 µM] | Potency [18] | activity change, negative = cytotoxicity [13] -0.972% [at 19 µM] | viability change, negative = cytotoxic [15] -24.8% [at 19 µM] | activity change [16] -4.98% [at 18.9 µM, stronger effect = higher value]
active: Potency [2] 10.4 µM

O=C(O)c1cc(N=Nc2ccc([N+](=O)[O-])cc2)ccc1O
active: Potency [12] 0.848 µM | Potency [15] 30.1 µM
inactive: Potency [1] | Potency [2] | Potency [3] | Potency [4] | Potency [5] | Potency [6] | Potency [7] | Potency [8] | Potency [17] | Potency [11] | Potency [13] | Potency [16]

CC(=O)c1ccc(C(C)=O)cc1
inactive: Potency [1] | Potency [2] | Potency [3] | Potency [4] | Potency [5] | Potency [6] | Potency [7] | Potency [8] | Potency [17] | Potency [9] | Potency [10] | Potency [19] | Potency [12] | Potency [13] | Potency [14] | Potency [15] | Potency [16]

OC12N=C(c3ccccc3)SC1Cc1cc(Cl)ccc12 (configuration not stated)
active: Potency [12] 27.3 µM | Potency [16] 2.73 µM
inactive: Potency [1] | Potency [20] | Potency [3] | Potency [4] | Potency [6] | Potency [7] | Potency [8] | Potency [17] | Potency [9] | Potency [10] | Potency [11] | Potency [13] | Potency [14] | Potency [15]

COc1cc(/C=C/c2ccccc2)oc(=O)c1
active: Potency [12] 11.2 µM | Potency [16] 2.52 µM
inactive: Potency [1] | Potency [20] | Potency [3] | Potency [4] | Potency [6] | Potency [7] | Potency [8] | Potency [17] | Potency [9] | Potency [10] | Potency [11] | Potency [13] | Potency [14]

COc1c(C)c2c(c(O)c1C/C=C(\C)CCC(=O)OCCN1CCOCC1)C(=O)OC2
inactive: Potency [1] | Potency [2] | Potency [3] | Potency [4] | Potency [5] | Potency [6] | Potency [7] | Potency [8] | Potency [17] | Potency [9] | Potency [10] | Potency [19] | Potency [11] | Potency [18] | Potency [12] | Potency [13] | Potency [14] | Potency [15] | Potency [16]

CC(C)NC[C@@H](O)COc1ccc(CC(N)=O)cc1
inactive: Potency [1] | Potency [2] | Potency [3] | Potency [4] | Potency [5] | Potency [6] | Potency [7] | Potency [8] | Potency [17] | Potency [9] | Potency [10] | Potency [11] | Potency [18] | Potency [12] | Potency [13] | Potency [14] | Potency [16]

CN(C)CCN1CCN(c2cccc(Cl)c2)C1=O
inactive: Potency [1] | Potency [2] | Potency [3] | Potency [4] | Potency [7] | Potency [8] | Potency [17] | Potency [9] | Potency [10] | Potency [19] | Potency [11] | Potency [12] | Potency [13] | Potency [14] | Potency [16]

O=[N+]([O-])c1ccc(O)cc1C(F)(F)F
inactive: Potency [1] | Potency [20] | Potency [3] | Potency [4] | Potency [6] | Potency [7] | Potency [8] | Potency [17] | Potency [12] | Potency [13] | Potency [14] | Potency [15] | Potency [16]
active: Potency [9] 48.6 µM | Potency [10] 27.3 µM

From PubChem BioAssay (Tox21)
